{"source": "the supplement of paper PMC7530171", "note": "± gives the standard deviation."}
{"test_system": "THP-1 macrophages infected with Mycobacterium tuberculosis H37Rv", "test": "intracellular M.tb growth inhibition relative to DMSO (0) and 4 uM bedaquiline (100); higher = stronger inhibition of intracellular bacterial growth", "conditions": "10 µM; 4 days", "description": "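OICR kinase inhibitor library screened in duplicate at 10 uM against THP-1 macrophages (PMA-differentiated) infected with M. tuberculosis H37Rv-pTEC27 (tdTomato RFP), 4 days at 37 C. Rows with complete host cell loss (placeholder inhibition 0, cell loss 100) were removed.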", "units": {"intracellular M.tb growth inhibition": "%"}}
{"smiles": "Cc1cc(C(=O)Nc2cc(Nc3ccc4c(/C=C/c5ccccn5)n[nH]c4c3)ccc2F)n(C)n1", "intracellular M.tb growth inhibition": "-16.4 ± 71"}
{"smiles": "COc1cc2c(Nc3ccc(NC(=O)c4ccccc4)cc3)ncnc2cc1OCCCN1CCOCC1", "intracellular M.tb growth inhibition": "-10.1 ± 48"}
{"smiles": "CN(C)CCOc1ccc(-c2nc(-c3ccncc3)c(-c3ccc4c(c3)CC/C4=N\\O)[nH]2)cc1", "intracellular M.tb growth inhibition": "35.2 ± 75"}
{"smiles": "C[S+]([O-])c1ccc(-c2nc(-c3ccc(F)cc3)c(-c3ccncc3)[nH]2)cc1", "note": "(centres undefined)", "intracellular M.tb growth inhibition": "14.3 ± 12"}
{"smiles": "N#Cc1c(NC(=O)c2cccc3ccccc23)sc2c1CCCC2", "intracellular M.tb growth inhibition": "-226 ± 330"}
{"smiles": "O=C1NC(=O)/C(=C/c2ccc(-c3ccc(F)cc3O)o2)S1", "intracellular M.tb growth inhibition": "25.3 ± 6.9"}
{"smiles": "CCOc1cc2ncc(C#N)c(Nc3ccc(OCc4ccccn4)c(Cl)c3)c2cc1NC(=O)/C=C/CN(C)C", "note": "[Neratinib]", "intracellular M.tb growth inhibition": "-146 ± 210"}
{"smiles": "CC#CC(=O)Nc1ccc2ncnc(Nc3cccc(Br)c3)c2c1", "intracellular M.tb growth inhibition": "3.12 ± 4.4"}
{"smiles": "NC(=O)c1ccc(-c2nc(-c3ccccn3)c(-c3ccc4c(c3)OCO4)[nH]2)cc1", "intracellular M.tb growth inhibition": "17.9 ± 36"}
{"smiles": "Cc1ccc(NC(=O)c2ccc(CN3CCN(C)CC3)cc2)cc1Nc1nccc(-c2cccnc2)n1", "note": "[Imatinib (free base)]", "intracellular M.tb growth inhibition": "33.2 ± 16"}
{"smiles": "CO[C@@H]1[C@H](N(C)C(=O)c2ccccc2)C[C@H]2O[C@]1(C)n1c3ccccc3c3c4c(c5c6ccccc6n2c5c31)C(=O)NC4", "intracellular M.tb growth inhibition": "60.7 ± 13"}
{"smiles": "CCc1cncnc1N1CCN(Cc2nc3ccc(C(F)(F)F)cc3[nH]2)CC1", "intracellular M.tb growth inhibition": "16.2 ± 23"}
{"smiles": "Cc1cc(N2CCOCC2)cc2[nH]c(-c3c(NC[C@@H](O)c4cccc(Cl)c4)cc[nH]c3=O)nc12", "intracellular M.tb growth inhibition": "-36.6 ± 15"}
{"smiles": "Cc1ccccc1C(=O)c1ccc(Nc2ccc(Br)cc2N)cc1Cl", "intracellular M.tb growth inhibition": "20.1 ± 14"}
